Measured values published in the supplement of paper PMC10849652.
About 8,800 targets were measured; listed, in parts, are those with a hit and a random draw of the rest. About 0.5% of all pairs of compound and target were hits.

Columns and labels:
Assay in all cases: log2 fold change, soluble protein after heating vs DMSO (PISA); higher = thermal stabilisation; K562 lysate, 10 uM; active = over 0.2 and 3.5 SD of the protein, either way, in both replicates (recomputed)
[1] = compound: C#Cc1cccc(Nc2ncnc3cc(OCCOC)c(OCCOC)cc23)c1 [erlotinib]
Summary of the method: (§1)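 To prepare the extract, K562 pellets were dounce-homogenised in PBS pH 7.4 with 1 mM MgCl2, giving crude material at 1 mg/mL protein. This was treated with 10 μM compound for 30 min, then heated in aliquots for 3 min over 48°C-58°C before pooling and addition of NP-40 to 0.5% at 4°C. Centrifugation at 21,000xg for 90 min left soluble protein in the supernatant, which TMTpro 16plex LC-MS/MS quantified with equalised channel sums. Results are log-two fold changes in thermal stability compared with solvent controls, from duplicates.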

[2] = compound: C/C(=N\NC(=O)C1=CC(=CC=C1)S(=O)(=O)N2CCOCC2)/C3=C(C=CC(=C3)Cl)O
Summary of the method: as §1

[3] = compound: C1=CC(=CC=C1C2=NC3=C(N2)C=C(C=C3)C(=O)N)OC4=CC=C(C=C4)Cl
Summary of the method: as §1

[4] = compound: C1=CC2=C(C=CC(=C2)/C=C\3/C(=O)NC(=NCC4=CC=CS4)S3)N=C1
Summary of the method: as §1

[5] = compound: C1=CC2=NC=CN=C2C=C1/C=C/3\C(=O)NC(=O)S3
Summary of the method: as §1

[6] = compound: C1=CC=C(C=C1)C2=NC(=C(N2)C3=CC=NC=C3)C4=CC(=C(C=C4)Cl)O
Summary of the method: as §1

[7] = compound: C1=CC=C2C(=C1)C3=NNC4=CC=CC(=C43)C2=O
Summary of the method: as §1

[8] = compound: C1CCN(C1)C(=O)NC2=CC=CC(=C2)NC3=NC=C(C(=N3)NCCC4=CN=CN4)Br
Summary of the method: as §1

[9] = compound: C1CN(CCC1(CC2=CC=C(C=C2)Cl)N)C3=NC=NC4=C3C=CN4
Summary of the method: as §1

[10] = compound: C1COCCN1CCN2C3=CC=CC=C3N=C2NC(=O)C4=CC(=CC=C4)[N+](=O)[O-] [IRAK-1-4 Inhibitor I]
Summary of the method: as §1

[11] = compound: C=CC(=O)N1CCC[C@@H](n2nc(-c3ccc(Oc4ccccc4)cc3)c3c(N)ncnc32)C1 [ibrutinib]
Summary of the method: as §1

[12] = compound: CC(=O)c1cnc2ccc(-c3cc(Cl)c(O)c(Cl)c3)nc2c1N[C@H]1CC[C@H](CN(C)C)CC1
Summary of the method: as §1

[13] = compound: CC(C)(C)Cn1c(N)nc2ccc(-c3[nH]c(C(C)(C)C)nc3-c3ccc(F)cc3)nc21 [ralimetinib]
Summary of the method: as §1

[14] = compound: CC(C)(O)CC(=O)NCCn1ccc2ncnc(Nc3ccc(Oc4cccc(C(F)(F)F)c4)c(Cl)c3)c21
Summary of the method: as §1

[15] = compound: CC(C)C1=C2N=C(C=C(N2N=C1)NCC3=CC=CC=C3)NCCCCCCN
Summary of the method: as §1

[16] = compound: CC1=C(C(CC(=O)N1)C2=CC=C(C=C2)C(F)(F)F)C(=O)NC3=C(C=C4C(=C3)C=NN4)F
Summary of the method: as §1

[17] = compound: CC1=C(C2=C(C=C1)C(=O)C3=CC=CC=C3N2CCCN)C
Summary of the method: as §1

[18] = compound: CC1=C(C=C(C=C1)NC(=O)C2=CC(=CC=C2)C(C)(C)C#N)NC3=CC4=C(C=C3)N=CN(C4=O)C
Summary of the method: as §1

[19] = compound: CC1=C(C=C(C=C1)NC(=O)C2=CC(=CC=C2)N(C)C)NC(=O)C3=CC=C(C=C3)O
Summary of the method: as §1

[20] = compound: CC1=CC=C(C=C1)SC2=C3C=C(SC3=CN=C2)C(=O)N
Summary of the method: as §1

Measured: log2 fold change

CAMKK1 isoform 2 (UniProt Q8N5S9)
inactive: [1] -0.037 | [2] 0.042 | [3] -0.003 | [4] -0.085 | [5] 0.043 | [6] -0.01 | [7] 0.042 | [8] -0.076 | [9] -0.069 | [10] 0.001 | [11] 0.027 | [12] 0.189 | [13] 0.063 | [14] -0.153 | [15] -0.059 | [16] -0.008 | [17] -0.055 | [18] 0.014 | [19] 0.004 | [20] 0.138

ATP6V1B1 (UniProt P15313)
Chain of UniProt P15313 (P15313 whole entry, looked up): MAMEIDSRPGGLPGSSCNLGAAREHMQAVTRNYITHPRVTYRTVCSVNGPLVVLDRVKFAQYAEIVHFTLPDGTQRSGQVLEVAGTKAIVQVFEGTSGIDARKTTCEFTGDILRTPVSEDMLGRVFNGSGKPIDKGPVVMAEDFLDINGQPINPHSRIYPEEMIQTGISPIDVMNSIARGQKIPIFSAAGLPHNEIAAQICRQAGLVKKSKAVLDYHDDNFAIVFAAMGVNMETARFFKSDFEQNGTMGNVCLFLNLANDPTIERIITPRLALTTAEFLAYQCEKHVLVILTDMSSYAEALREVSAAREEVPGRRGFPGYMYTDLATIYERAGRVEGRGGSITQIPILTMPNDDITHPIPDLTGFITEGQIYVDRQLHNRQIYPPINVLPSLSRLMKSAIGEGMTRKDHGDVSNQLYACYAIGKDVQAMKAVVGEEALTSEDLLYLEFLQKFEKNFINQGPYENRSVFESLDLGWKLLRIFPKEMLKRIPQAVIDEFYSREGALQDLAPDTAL
inactive: [1] -0.044 | [2] 0.014 | [3] 0.027 | [4] -0.036 | [5] 0.013 | [6] -0.02 | [7] 0.006 | [8] -0.033 | [9] 0.001 | [10] 0.019 | [11] -0.001 | [12] 0 | [13] 0.037 | [14] -0.025 | [15] -0.013 | [16] 0.024 | [17] -0.011 | [18] 0.005 | [19] 0.031 | [20] -0.015

CHCHD1 (UniProt Q96BP2)
inactive: [1] -0.002 | [2] -0.7 | [3] 0.029 | [4] -0.053 | [5] 0.005 | [6] 0.021 | [7] -0.002 | [8] 0.04 | [9] 0.043 | [10] 0.068 | [11] -0.004 | [12] 0.021 | [13] 0.047 | [14] -0.101 | [15] -0.059 | [16] 0 | [17] -0.081 | [18] -0.014 | [19] -0.032 | [20] -0.055

ATXN2 (UniProt Q99700)
inactive: [1] 0.007 | [2] -0.015 | [3] 0.063 | [4] -0.006 | [5] -0.041 | [6] -0.005 | [7] -0.022 | [8] 0.026 | [9] 0.014 | [10] 0.016 | [11] -0.007 | [12] -0.011 | [13] -0.002 | [14] 0 | [15] 0.016 | [16] 0.013 | [17] -0.022 | [18] -0.02 | [19] 0.041 | [20] -0.021

C3 (UniProt P01024)
Chain of UniProt P01024 (P01024 whole entry, looked up): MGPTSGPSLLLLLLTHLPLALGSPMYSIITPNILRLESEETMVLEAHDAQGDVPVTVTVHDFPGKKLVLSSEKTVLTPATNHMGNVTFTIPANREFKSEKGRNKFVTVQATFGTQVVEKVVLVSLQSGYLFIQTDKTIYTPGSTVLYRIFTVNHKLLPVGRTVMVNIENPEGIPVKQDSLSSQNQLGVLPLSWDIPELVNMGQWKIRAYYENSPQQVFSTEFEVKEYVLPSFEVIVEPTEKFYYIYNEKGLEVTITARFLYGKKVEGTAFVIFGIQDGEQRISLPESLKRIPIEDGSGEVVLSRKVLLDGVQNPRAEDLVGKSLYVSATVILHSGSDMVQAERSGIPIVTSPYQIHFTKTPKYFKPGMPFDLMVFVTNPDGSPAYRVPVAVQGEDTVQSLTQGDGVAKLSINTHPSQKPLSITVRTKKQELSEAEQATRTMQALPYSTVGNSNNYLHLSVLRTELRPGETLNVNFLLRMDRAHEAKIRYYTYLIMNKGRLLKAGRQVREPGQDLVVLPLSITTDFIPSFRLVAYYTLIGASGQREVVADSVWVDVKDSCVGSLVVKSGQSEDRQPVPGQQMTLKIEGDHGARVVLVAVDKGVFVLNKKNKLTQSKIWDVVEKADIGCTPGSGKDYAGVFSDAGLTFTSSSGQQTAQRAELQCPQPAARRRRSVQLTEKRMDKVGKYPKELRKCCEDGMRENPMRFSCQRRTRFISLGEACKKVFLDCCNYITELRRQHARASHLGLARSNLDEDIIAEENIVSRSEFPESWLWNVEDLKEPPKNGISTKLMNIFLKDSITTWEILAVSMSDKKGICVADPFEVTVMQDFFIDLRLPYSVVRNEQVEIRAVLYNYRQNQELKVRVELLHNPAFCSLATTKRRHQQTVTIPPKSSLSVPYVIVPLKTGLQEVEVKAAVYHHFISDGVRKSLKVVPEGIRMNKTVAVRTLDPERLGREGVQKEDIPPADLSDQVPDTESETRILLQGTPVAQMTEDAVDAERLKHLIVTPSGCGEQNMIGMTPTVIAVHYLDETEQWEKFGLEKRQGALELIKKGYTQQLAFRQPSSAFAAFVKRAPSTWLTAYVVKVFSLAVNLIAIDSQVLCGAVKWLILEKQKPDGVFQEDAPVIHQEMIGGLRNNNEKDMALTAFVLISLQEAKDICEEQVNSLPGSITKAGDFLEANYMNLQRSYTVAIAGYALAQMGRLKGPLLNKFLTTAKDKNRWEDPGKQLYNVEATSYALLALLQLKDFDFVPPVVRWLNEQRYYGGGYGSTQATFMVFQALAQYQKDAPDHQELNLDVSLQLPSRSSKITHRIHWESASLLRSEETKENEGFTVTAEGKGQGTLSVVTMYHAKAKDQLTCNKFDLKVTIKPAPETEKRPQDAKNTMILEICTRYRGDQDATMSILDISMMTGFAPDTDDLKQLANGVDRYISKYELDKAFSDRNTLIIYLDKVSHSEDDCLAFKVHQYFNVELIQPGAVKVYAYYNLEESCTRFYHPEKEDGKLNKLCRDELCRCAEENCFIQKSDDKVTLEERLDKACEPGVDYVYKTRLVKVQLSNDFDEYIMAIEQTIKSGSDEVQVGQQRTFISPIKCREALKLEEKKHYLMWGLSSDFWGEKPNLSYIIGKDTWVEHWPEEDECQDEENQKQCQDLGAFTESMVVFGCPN
inactive: [1] 0.016 | [2] -0.031 | [3] 0 | [4] 0.004 | [5] -0.036 | [6] 0.151 | [7] -0.061 | [8] -0.042 | [9] 0.01 | [10] -0.014 | [11] -0.047 | [12] -0.011 | [13] -0.077 | [14] -0.032 | [15] 0.865 | [16] 0.243 | [17] -0.004 | [18] 0.01 | [19] 0.026 | [20] 0.001

BLOC1S6 (UniProt Q9UL45)
Chain of UniProt Q9UL45 (Q9UL45 whole entry, looked up): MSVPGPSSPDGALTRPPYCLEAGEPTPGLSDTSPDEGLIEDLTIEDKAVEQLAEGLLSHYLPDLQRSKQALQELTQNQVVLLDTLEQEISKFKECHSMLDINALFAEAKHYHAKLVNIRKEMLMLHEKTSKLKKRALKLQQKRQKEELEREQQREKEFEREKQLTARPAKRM
inactive: [1] -0.008 | [2] 0.007 | [3] 0.029 | [4] 0.027 | [5] 0.001 | [6] 0.002 | [7] -0.004 | [8] 0.093 | [9] -0.01 | [10] -0.031 | [11] 0.156 | [12] -0.07 | [13] 0.015 | [14] 0.061 | [15] -0.029 | [16] 0.014 | [17] -0.033 | [18] -0.001 | [19] -0.017 | [20] 0.012

CCDC22 (UniProt O60826)
inactive: [1] -0.039 | [2] -0.007 | [3] 0.002 | [4] 0.02 | [5] -0.03 | [6] -0.017 | [7] -0.06 | [8] 0.007 | [9] 0.03 | [10] 0.011 | [11] 0.006 | [12] 0.033 | [13] -0.005 | [14] -0.045 | [15] -0.009 | [16] 0.005 | [17] 0.001 | [18] -0.01 | [19] 0.025 | [20] -0.027

ATR (UniProt Q13535)
Chain of UniProt Q13535 (Q13535 whole entry, looked up): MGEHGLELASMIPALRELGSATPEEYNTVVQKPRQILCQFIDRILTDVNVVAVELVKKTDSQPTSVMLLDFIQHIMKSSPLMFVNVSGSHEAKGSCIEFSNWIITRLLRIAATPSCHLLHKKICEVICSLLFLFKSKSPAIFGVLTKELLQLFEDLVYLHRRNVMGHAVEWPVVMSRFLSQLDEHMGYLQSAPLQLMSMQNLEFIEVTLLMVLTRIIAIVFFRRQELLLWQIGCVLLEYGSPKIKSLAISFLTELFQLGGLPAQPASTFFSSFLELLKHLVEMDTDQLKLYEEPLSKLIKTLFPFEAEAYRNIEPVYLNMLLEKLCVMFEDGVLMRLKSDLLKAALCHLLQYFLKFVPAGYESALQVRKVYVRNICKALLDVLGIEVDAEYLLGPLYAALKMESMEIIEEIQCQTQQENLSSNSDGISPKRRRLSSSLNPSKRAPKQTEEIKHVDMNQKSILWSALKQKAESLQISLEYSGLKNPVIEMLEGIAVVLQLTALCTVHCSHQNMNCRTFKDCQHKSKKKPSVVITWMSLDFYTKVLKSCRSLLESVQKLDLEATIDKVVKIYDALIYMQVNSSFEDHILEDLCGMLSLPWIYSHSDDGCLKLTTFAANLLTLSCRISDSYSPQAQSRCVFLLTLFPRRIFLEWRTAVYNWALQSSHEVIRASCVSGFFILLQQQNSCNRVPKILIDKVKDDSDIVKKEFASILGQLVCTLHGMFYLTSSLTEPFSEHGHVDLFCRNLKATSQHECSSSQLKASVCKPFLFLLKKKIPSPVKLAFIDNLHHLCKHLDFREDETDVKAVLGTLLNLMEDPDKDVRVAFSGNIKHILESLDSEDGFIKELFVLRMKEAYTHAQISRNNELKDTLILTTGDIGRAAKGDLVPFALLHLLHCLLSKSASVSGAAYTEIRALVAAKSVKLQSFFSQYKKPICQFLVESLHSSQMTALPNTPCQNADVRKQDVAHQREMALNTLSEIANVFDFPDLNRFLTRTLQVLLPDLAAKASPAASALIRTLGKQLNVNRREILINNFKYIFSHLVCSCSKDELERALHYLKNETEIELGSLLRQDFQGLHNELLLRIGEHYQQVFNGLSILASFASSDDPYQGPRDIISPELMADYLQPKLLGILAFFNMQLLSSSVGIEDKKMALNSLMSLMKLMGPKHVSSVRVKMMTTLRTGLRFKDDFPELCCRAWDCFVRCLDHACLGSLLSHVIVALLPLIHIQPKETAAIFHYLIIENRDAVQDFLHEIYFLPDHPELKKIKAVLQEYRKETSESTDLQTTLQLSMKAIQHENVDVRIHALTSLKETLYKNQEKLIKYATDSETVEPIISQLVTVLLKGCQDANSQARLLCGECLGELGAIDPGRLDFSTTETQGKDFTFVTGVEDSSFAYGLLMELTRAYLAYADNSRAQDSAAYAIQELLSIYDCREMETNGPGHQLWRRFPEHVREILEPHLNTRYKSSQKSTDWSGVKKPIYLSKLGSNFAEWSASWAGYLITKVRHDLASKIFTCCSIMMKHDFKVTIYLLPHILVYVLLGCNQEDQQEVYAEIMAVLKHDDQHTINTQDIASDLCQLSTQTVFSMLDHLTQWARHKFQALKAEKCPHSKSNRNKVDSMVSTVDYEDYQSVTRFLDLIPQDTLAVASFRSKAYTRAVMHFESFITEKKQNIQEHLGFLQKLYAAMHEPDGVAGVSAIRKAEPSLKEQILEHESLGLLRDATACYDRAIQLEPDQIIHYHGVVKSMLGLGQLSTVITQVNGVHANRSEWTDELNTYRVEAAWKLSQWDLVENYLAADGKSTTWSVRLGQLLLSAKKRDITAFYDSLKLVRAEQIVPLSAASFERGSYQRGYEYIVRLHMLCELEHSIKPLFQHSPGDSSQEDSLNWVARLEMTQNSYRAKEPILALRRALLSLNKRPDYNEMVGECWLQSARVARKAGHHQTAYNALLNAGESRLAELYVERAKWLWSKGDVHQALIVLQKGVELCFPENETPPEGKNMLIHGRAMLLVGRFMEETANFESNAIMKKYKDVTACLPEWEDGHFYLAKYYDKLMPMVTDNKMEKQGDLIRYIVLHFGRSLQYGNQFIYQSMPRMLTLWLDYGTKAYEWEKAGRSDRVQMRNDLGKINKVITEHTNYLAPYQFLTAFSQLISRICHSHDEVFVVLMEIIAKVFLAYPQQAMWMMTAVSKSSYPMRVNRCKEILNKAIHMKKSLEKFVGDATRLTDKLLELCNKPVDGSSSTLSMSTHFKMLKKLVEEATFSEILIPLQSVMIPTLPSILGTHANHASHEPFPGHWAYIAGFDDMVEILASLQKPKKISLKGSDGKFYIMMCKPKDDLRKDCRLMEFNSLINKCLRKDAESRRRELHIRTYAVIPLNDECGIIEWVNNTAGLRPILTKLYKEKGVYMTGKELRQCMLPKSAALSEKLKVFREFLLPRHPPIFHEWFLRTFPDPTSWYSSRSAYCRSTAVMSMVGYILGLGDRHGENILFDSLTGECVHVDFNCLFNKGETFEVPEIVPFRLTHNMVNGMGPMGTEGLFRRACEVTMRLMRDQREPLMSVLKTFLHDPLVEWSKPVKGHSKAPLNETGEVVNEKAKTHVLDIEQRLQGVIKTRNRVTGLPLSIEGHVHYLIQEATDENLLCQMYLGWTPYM
inactive: [1] -0.025 | [2] -0.012 | [3] -0.055 | [4] 0.336 | [5] 0.255 | [6] 0.125 | [7] 0.071 | [8] -0.005 | [9] 0.125 | [10] -0.025 | [11] 0.06 | [12] 0.319 | [13] 0 | [14] -0.037 | [15] 0.016 | [16] -0.015 | [17] -0.031 | [18] 0.032 | [19] 0.039 | [20] -0.053
